Read-out in assay [1]: Thrombomodulin, THBD (gene 7056)
Briefly: BSK_CASM3C_Thrombomodulin: BioMAP Diversity Plus: CASM3C Assay for Thrombomodulin Biomarker Activity (AID 2283051).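 Further: thrombomodulin protein level measured by ELISA 24 h after dosing.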 The settings on record: primary human coronary artery smooth muscle cells; actives raise or lower the signal.

Read-out in assay [2]: Tissue Factor, F3 (gene 2152)
Briefly: BSK_CASM3C_TissueFactor: BioMAP Diversity Plus: CASM3C Assay for Tissue Factor Biomarker Activity (AID 2283052).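 Further: cell surface tissue factor protein level read by ELISA.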 The settings on record: primary human coronary artery smooth muscle cells; actives raise or lower the signal.

Read-out in assay [3]: Interferon-gamma inducible Protein 10 (IP10), CXCL10 (gene 3627)
Briefly: BSK_hDFCGF_IP10: BioMAP Diversity Plus: hDFCGF Assay for Interferon-gamma inducible Protein 10 (IP10) Biomarker Activity (AID 2283053). To be noted: primary human foreskin fibroblasts; actives raise or lower the signal. An outline of the steps:
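Chemical-treated human skin fibroblasts (primary) were sampled at 24 h for IP-10 by ELISA. Both increases and decreases relative to DMSO were scored.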

Read-out in assay [4]: Urokinase-type plasminogen activator receptor (uPAR), PLAUR (gene 5329)
Briefly: BSK_CASM3C_uPAR: BioMAP Diversity Plus: CASM3C Assay for Urokinase-type plasminogen activator receptor (uPAR) Biomarker Activity (AID 2283054).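 Further: cell-surface uPAR protein level quantified by ELISA.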 The settings on record: primary human coronary artery smooth muscle cells; actives raise or lower the signal.

Read-out in assay [5]: Vascular cell adhesion molecule 1 (VCAM1), VCAM1 (gene 7412)
Briefly: BSK_CASM3C_VCAM1: BioMAP Diversity Plus: CASM3C Assay for Vascular cell adhesion molecule 1 (VCAM1) Biomarker Activity (AID 2283055).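 Further: VCAM-1 protein level quantified by ELISA on the cells.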 To be noted: primary human coronary artery smooth muscle cells; actives raise or lower the signal.

Read-out in assay [6]: Collagen III, COL3A1 (gene 1281)
Briefly: BSK_hDFCGF_CollagenIII: BioMAP Diversity Plus: hDFCGF Assay for Collagen III Biomarker Activity (AID 2283056). To be noted: primary human foreskin fibroblasts; actives raise or lower the signal. Summed up:
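Human foreskin fibroblast primary cultures sampled 24 h after dosing; Collagen III quantified by ELISA. Signal fitted bidirectionally against DMSO baseline.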

Read-out in assay [7]: Epidermal growth factor receptor (EGFR), EGFR (gene 1956)
Briefly: BSK_hDFCGF_EGFR: BioMAP Diversity Plus: hDFCGF Assay for Epidermal growth factor receptor (EGFR) Biomarker Activity (AID 2283057). To be noted: primary human foreskin fibroblasts; actives raise or lower the signal. Summed up:
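Cell-based multiplexed assay in primary human foreskin fibroblasts. EGFR is read by ELISA 24 h after treatment and compared with DMSO controls.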

Read-out in assay [8]: Interleukin-8 (IL8), CXCL8 (gene 3576)
Briefly: BSK_hDFCGF_IL8: BioMAP Diversity Plus: hDFCGF Assay for Interleukin-8 (IL8) Biomarker Activity (AID 2283058). The settings on record: primary human foreskin fibroblasts; actives raise or lower the signal. An outline of the steps:
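Primary human foreskin fibroblasts (hDFCGF system) dosed with chemical; IL-8 measured by ELISA 24 hours later. Bidirectional curve fitting relative to DMSO baseline; cytotoxicity tracked in parallel cultures by SRB total protein staining.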

Assay [9] in a line: BSK_hDFCGF_Proliferation: Cell Proliferation Assessment in the BioMAP Diversity Plus: hDFCGF Assay (AID 2283059).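 Further: curves fitted for both rise and fall of signal versus DMSO baseline.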 The settings on record: primary human foreskin fibroblasts. An outline of the steps:
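Total protein read at 560 nm after 0.1% SRB staining of TCA-fixed human skin fibroblasts, […]. Activity is fitted in both directions relative to DMSO as baseline.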

Read-out in assay [10]: Macrophage colony-stimulating factor (MCSF), CSF1 (gene 1435)
Briefly: BSK_hDFCGF_MCSF: BioMAP Diversity Plus: hDFCGF Assay for Macrophage colony-stimulating factor (MCSF) Biomarker Activity (AID 2283060). The settings on record: primary human foreskin fibroblasts; actives raise or lower the signal. Summed up:
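Human foreskin fibroblast primary cultures; M-CSF measured by ELISA 24 hours after chemical dosing. Bidirectional fitting relative to DMSO, with overt cytotoxicity tracked by parallel SRB total-protein staining (0.1% SRB, 10% TCA fixation, 560 nm).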

Assay [11] is described as follows: BSK_hDFCGF_SRB: Viability Assessment in the BioMAP Diversity Plus: hDFCGF Assay (AID 2283061).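 Further: cells exposed to compound for 24 h before the read.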 The settings on record: primary human foreskin fibroblasts. An outline of the steps: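 Human foreskin fibroblasts in 96-well plates were treated 24 h. Total protein was measured by 0.1% SRB staining after 10% TCA fixation, read at 560 nm. Data were fitted bidirectionally against DMSO.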

Read-out in assay [12]: TIMP metallopeptidase inhibitor 1 (TIMP1), TIMP1 (gene 7076)
Briefly: BSK_hDFCGF_TIMP1: BioMAP Diversity Plus: hDFCGF Assay for TIMP metallopeptidase inhibitor 1 (TIMP1) Biomarker Activity (AID 2283062). The settings on record: primary human foreskin fibroblasts; actives raise or lower the signal. Summed up:
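Human foreskin fibroblast primary cultures dosed for 24 h; secreted/surface TIMP-1 quantified by ELISA. Bidirectional curve fitting against DMSO baseline; cytotoxicity tracked in parallel cultures by SRB total-protein staining.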

Read-out in assay [13]: Monokine induced gamma interferon (MIG), CXCL9 (gene 4283)
Briefly: BSK_hDFCGF_MIG: BioMAP Diversity Plus: hDFCGF Assay for Monokine induced gamma interferon (MIG) Biomarker Activity (AID 2283063). The settings on record: primary human foreskin fibroblasts; actives raise or lower the signal. Summed up:
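MIG/CXCL9 measured by ELISA 24 h after dosing primary human skin fibroblasts. Activity fitted in both directions against DMSO controls. Cytotoxicity was checked in parallel cultures by SRB staining read at 560 nm.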

Read-out in assay [14]: Matrix Metallopeptidase 1 (MMP1), MMP1 (gene 4312)
Briefly: BSK_hDFCGF_MMP1: BioMAP Diversity Plus: hDFCGF Assay for Matrix Metallopeptidase 1 (MMP1) Biomarker Activity (AID 2283064). The settings on record: primary human foreskin fibroblasts; actives raise or lower the signal. Summed up:
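Human foreskin fibroblasts exposed to chemical for 24 h; MMP1 detected by ELISA, with DMSO as baseline for bidirectional fitting.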

Read-out in assay [15]: Vascular cell adhesion molecule 1 (VCAM1), VCAM1 (gene 7412)
Briefly: BSK_hDFCGF_VCAM1: BioMAP Diversity Plus: hDFCGF Assay for Vascular cell adhesion molecule 1 (VCAM1) Biomarker Activity (AID 2283065).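 On AC50: VCAM-1 protein level quantified by ELISA after 24 h chemical exposure.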 To be noted: primary human foreskin fibroblasts; actives raise or lower the signal. An outline of the steps:
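Human foreskin fibroblast primary cells dosed with chemical, VCAM-1 measured by ELISA at 24 h. Bidirectional curve fitting relative to DMSO as negative control/baseline.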

Read-out in assay [16]: Plasminogen activator inhibitor-1 (PAI1), SERPINE1 (gene 5054)
Briefly: BSK_hDFCGF_PAI1: BioMAP Diversity Plus: hDFCGF Assay for Plasminogen activator inhibitor-1 (PAI1) Biomarker Activity (AID 2283066). The settings on record: primary human foreskin fibroblasts; actives raise or lower the signal. Summed up:
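Human skin fibroblast cultures receive chemical for 24 h before PAI-1 is measured by ELISA; signal changes are fitted bidirectionally against DMSO-treated wells.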

Read-out in assay [17]: Intercellular Adhesion Molecule 1 (ICAM1), ICAM1 (gene 3383)
Briefly: BSK_KF3CT_ICAM1: BioMAP Diversity Plus: KF3CT Assay for Intercellular Adhesion Molecule 1 (ICAM1) Biomarker Activity (AID 2283067). The settings on record: primary human keratinocytes with fibroblasts; actives raise or lower the signal. Summed up:
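Human keratinocyte–foreskin fibroblast co-culture was treated for 24 h. Cell-surface ICAM-1 was quantified by ELISA, fitted bidirectionally relative to DMSO. Cytotoxicity was checked in parallel cultures by SRB total-protein staining.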

Read-out in assay [18]: Interferon-gamma inducible Protein 10 (IP10), CXCL10 (gene 3627)
Briefly: BSK_KF3CT_IP10: BioMAP Diversity Plus: KF3CT Assay for Interferon-gamma inducible Protein 10 (IP10) Biomarker Activity (AID 2283068). The settings on record: primary human keratinocytes with fibroblasts; actives raise or lower the signal. An outline of the steps: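 Human keratinocyte plus foreskin fibroblast primary co-culture exposed to test chemical for 24 h; IP-10 measured by ELISA. Concentration-response fitted bidirectionally against DMSO control as baseline.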

Assay [19] can be described thus: BSK_KF3CT_SRB: Viability Assessment in the BioMAP Diversity Plus: KF3CT Assay (AID 2283069).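 Further: read 24 h after compound addition; fitted for both signal gain and loss against DMSO baseline.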 The settings on record: primary human keratinocytes with fibroblasts. An outline of the steps:
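Overt cytotoxicity is assessed as total protein by sulforhodamine B staining in parallel human skin co-cultures at 24 h after dosing. DMSO serves as negative control and baseline.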

Read-out in assay [20]: Interleukin-1 alpha (IL1a), IL1A (gene 3552)
Briefly: BSK_KF3CT_IL1a: BioMAP Diversity Plus: KF3CT Assay for Interleukin-1 alpha (IL1a) Biomarker Activity (AID 2283070). The settings on record: primary human keratinocytes with fibroblasts; actives raise or lower the signal. Summed up:
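Readout is IL-1a level by ELISA, compared bidirectionally with DMSO as baseline. Cells: human keratinocytes co-cultured with foreskin fibroblasts, harvested 24 h post-dose.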

Structures are written as SMILES. Activity calls are given as the source filed them. How the source made its calls: active means hit-call score of the fitted dose curve at least 0.9, where 1 is the maximum; inactive means score below 0.9.

On to `CN(C)C(=S)S`, for which the result in [1], in assay [2], in assay [4], in [5], in assay [7] and in assay [17] was inactive. For the same compound, the outcome in assay [18], in assay [19] and in [20] was inactive. For the same compound, the AC50 in assay [3] is 18 µM (active); in assay [6], 3.97 µM (active); in assay [8] it was 30.9 µM (active); in assay [9], 14.6 µM (active); in assay [10], 14.2 µM (active); in assay [11], 27.1 µM (active). The AC50 in assay [12] was 13 µM (active); in assay [13] it was 21.6 µM (active); in assay [14], 36.9 µM (active); in assay [15] it was 11.2 µM (active); in [16], 33.6 µM (active).
`CC(C)(C)c1ccccc1O`: the result in assay [1], in assay [2], in assay [3], in assay [4], in assay [5] and in assay [6] was inactive. The outcome in assay [7], in assay [8], in [9], in assay [10], in assay [11] and in assay [12] was inactive. The outcome in assay [13], in assay [14], in assay [15], in assay [16], in assay [17] and in assay [18] was inactive. Moreover, the result in assay [19] and in [20] was inactive.
In the case of `O=[N+]([O-])c1cccc2ccccc12`, the result in assay [1], in assay [2], in [3], in assay [5], in [6] and in [7] was inactive. Besides, the outcome in assay [8], in assay [9], in [10], in assay [11], in assay [12] and in [13] was inactive. Also, the result in [14], in assay [15], in [16], in assay [17], in assay [18] and in assay [19] was inactive. For the same compound, the result in [20] was inactive. Besides, the AC50 in assay [4] is 20 µM (active).
With `O=C(N[C@H]1CN2CCC1CC2)c1ccc2c(c1)OCCO2`, the outcome in assay [1], in assay [2], in [3], in [4], in assay [5] and in assay [6] was inactive. Besides, the result in assay [7], in assay [8], in assay [9], in assay [10], in assay [11] and in assay [12] was inactive. Moreover, the outcome in assay [13], in assay [14], in [15], in [16], in assay [17] and in assay [18] was inactive. Besides, the outcome in assay [19] and in assay [20] was inactive.
As for `OC(Cc1ccccc1Cl)(Cn1cncn1)C1(Cl)CC1` (stereo not given), the outcome in assay [1], in [2], in assay [3], in assay [4], in assay [5] and in [6] was inactive. Also, the outcome in [7], in assay [8], in assay [9], in assay [10], in [11] and in [12] was inactive. In addition, the outcome in assay [13], in [14], in [15], in assay [16], in assay [17] and in [18] was inactive. In addition, the result in [19] and in assay [20] was inactive.
Turning to `Clc1cccc(Cl)c1`, the result in assay [1], in assay [2], in assay [3], in assay [4], in assay [5] and in [6] was inactive. Moreover, the outcome in assay [7], in assay [8], in assay [9], in [10], in assay [11] and in assay [12] was inactive. Also, the result in [13], in assay [14], in [15], in [16], in assay [17] and in assay [18] was inactive. Besides, the outcome in assay [19] and in [20] was inactive.

The term AC50 denotes the concentration giving half of the maximal activity seen.

These data come from PubChem BioAssay (EPA / NIEHS).
